Source: PubChem BioAssay
IMPase Li cell: IMPase inhibition in cells with lithium potentiation. CHO-M1 cells, IP1 TR-FRET (IP-One), carbachol + lithium. Potency, µM (titrated, usually from 59.4 µM), most hits filed as inhibitors. 0.35% of 210,000 active. AID 1457; active means well fitted curve in the direction sought with a large enough effect; inconclusive means small, poorly fitted or top-dose-only effect, or another doubt; inactive means no such curve, though single readings can be large; an effect the other way counts as inactive or inconclusive;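 further: IP1 builds up when IMPase is blocked and the TR-FRET signal falls; nearly all actives have a fitted effect of over 50% in size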
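IP1 accumulation measured by competitive TR-FRET in lysed CHO-M1 cells after 30 min compound exposure at 37C, with a small lithium addition to potentiate weak responses. Hill-equation AC50 from ratio and donor-channel data.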
ALDH1A1 inh: ALDH1A1 (human) enzyme inhibition; P00352; Purified ALDH1A1, NADH fluorescence, propionaldehyde substrate; Potency, µM (highest dose often 75.3 µM), hits mostly inhibitors; 7.3% of 220,000 active
Target sequence (P00352 whole entry, looked up): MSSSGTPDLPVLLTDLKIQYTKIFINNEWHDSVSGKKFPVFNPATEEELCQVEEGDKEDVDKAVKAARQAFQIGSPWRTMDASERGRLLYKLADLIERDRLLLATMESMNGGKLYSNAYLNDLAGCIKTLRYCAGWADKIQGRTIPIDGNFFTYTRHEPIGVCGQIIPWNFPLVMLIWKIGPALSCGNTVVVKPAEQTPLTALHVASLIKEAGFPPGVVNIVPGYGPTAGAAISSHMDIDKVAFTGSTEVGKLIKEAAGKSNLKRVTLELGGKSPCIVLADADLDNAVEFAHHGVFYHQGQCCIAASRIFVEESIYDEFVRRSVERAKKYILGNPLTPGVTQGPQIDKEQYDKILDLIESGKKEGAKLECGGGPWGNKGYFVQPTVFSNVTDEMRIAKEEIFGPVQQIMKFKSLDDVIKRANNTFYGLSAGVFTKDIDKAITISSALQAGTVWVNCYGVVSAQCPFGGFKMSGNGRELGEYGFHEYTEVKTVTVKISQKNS
Lamin A splicing: LMNA splicing modulation | HeLa LMNA splicing GFP/RFP minigene ratio, 48 h | Potency, µM (doses to about 46.1 µM), most hits filed as inhibitors | 0.01% of 200,000 active; active means well fitted inhibition curve with a large enough effect in the signal ratio, with a control signal flat, not every such curve was filed as active; inconclusive means small, poorly fitted or top-dose-only effect, or effect the other way, or a change in a side signal; the % refers to the signal ratio
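S3 HeLa cells stably expressing lamin A-EGFP splicing minigene plus DsRed2, 600 cells/well, 48 h compound exposure at 37C. Laser-scanning cytometry; analysed as GFP (500-530 nm)/RFP (575-640 nm) total intensity ratio; 0.5% DMSO vehicle.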
Luc counter: counter-screen: inhibitors of Kinase-Glo firefly luciferase; Q27757; Kinase-Glo luciferase, ATP luminescence, 8 min; Potency, µM (doses to about 38.3 µM), hits mostly inhibitors; 0.28% of 200,000 active; AID 1379; active means well fitted curve in the direction sought with a large enough effect; inconclusive means small, poorly fitted or top-dose-only effect, or another doubt; inactive means no such curve, though single readings can be large; an effect the other way counts as inactive or inconclusive; further: nearly all actives have a fitted effect of over 60% in size
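Luminescence was the read-out, taken after 8-minute incubation at ambient temperature. Luciferase turned over luciferin with 10 uM ATP in imidazole pH 7.2 buffer containing KCl, MgCl2, Tween 20 and BSA.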
HPGD inh: HPGD (human) dehydrogenase inhibition; purified HPGD, NADH fluorescence kinetic, PGE2 substrate; Potency, µM, usual class: inhibitors; 4.3% of 150,000 active
Target sequence (P15428 whole entry, looked up): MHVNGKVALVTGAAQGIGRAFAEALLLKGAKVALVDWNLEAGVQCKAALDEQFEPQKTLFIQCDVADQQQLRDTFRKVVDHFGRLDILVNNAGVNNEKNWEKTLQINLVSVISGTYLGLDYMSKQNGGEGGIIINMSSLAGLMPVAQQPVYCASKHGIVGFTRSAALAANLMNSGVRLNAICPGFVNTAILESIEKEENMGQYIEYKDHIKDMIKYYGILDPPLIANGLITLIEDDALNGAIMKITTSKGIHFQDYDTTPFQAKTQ
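NADH formation kinetics: reaction with 30 uM PGE2 and 1 mM NAD+ (final), 20 nM enzyme, Tris-HCl pH 8 with Tween 20, after 15 min compound preincubation at room temperature. Fluorescence change, last versus first of five reads.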
Hits are given with their value; i = inactive; ? = inconclusive; nt = not tested or not shown; ! = not confirmed by another sample; [ ] = remark or other dose. Rows were chosen to be rich in hits. Some 9% of all compounds tested hit in one or more screens of this group. Unless noted, the call rests on the fitted dose curve; in most records, active means well fitted inhibition curve with a large enough effect (not every such curve was filed as active); inconclusive means small, poorly fitted or top-dose-only effect, or another doubt; inactive means no such curve, though single readings can be large or run the other way.

SMILES | IMPase Li cell | ALDH1A1 inh | Lamin A splicing | Luc counter | HPGD inh
CCN1C(=O)/C(=C\c2ccc(-c3ccc([N+](=O)[O-])cc3OC)o2)SC1=Nc1cccc(C(=O)O)c1 | i | 0.631µM | ? | i | nt
O=C(Nc1nc2ccccc2s1)c1cnccn1 | i | i | i | 7.94µM | i
Cn1c(SCC(=O)N/N=C/C=C/c2ccco2)nc2ccccc21 | i | 14.1µM | i | i | i
Cc1nc(SCC(=O)c2cccc([N+](=O)[O-])c2)n[nH]1 | i | ? | i | i | i
CCc1ccc(C2CC(=O)N3CN(c4ccccc4)CSC3=C2C#N)cc1 (stereo not drawn) | i | 10µM | i | i | 7.9µM
Cc1[nH]nc(SCC(=O)N2CCCCC2)c1[N+](=O)[O-] | i | ? | i | i | 28µM
O=C(O)c1ccc(Cn2c(SCc3cc(=O)n4cc(Br)ccc4n3)nc3ccsc3c2=O)cc1 | ? | ? | i | i | nt
COc1ccccc1C(=O)NC(=S)NNC(=O)c1sc2ccccc2c1Cl | i | i | i | i | 32µM
O=C(Cn1cnc([N+](=O)[O-])n1)N/N=C/c1cc(Cl)ccc1O | i | i | ? | i | nt
CSC1=NC2(CCN(C(=O)NC3CCCCC3)CC2)N=C1c1ccc(C(C)(C)C)cc1 | nt | nt | i | nt | nt
CC1(C)CC(=O)C(N=Nc2c(Cl)cc(Cl)cc2Cl)=C(O)C1 | i | 2µM | i | i | i
CCOC(=O)c1ccc(S(=O)(=O)NNC(=O)c2cccc(N(C)C)c2)cc1 | i | ? | i | i | nt
COc1ccccc1CNc1ncncc1-c1ccoc1 | i | 25.1µM | ? | i | i
O=[N+]([O-])c1ccc2c(c1)C(N1CCOCC1)/C(=C/COc1ccc(F)cc1)O2 (stereo not drawn) | i | ? | ? | i | i
C=C1C(CCl)(CCl)C2(Cl)C(Cl)C(Cl)C1(Cl)C2(Cl)Cl (stereo not drawn) | i | 14µM | nt | nt | i
O=c1[nH]c2cc([N+](=O)[O-])c([N+](=O)[O-])cc2[nH]c1=O | i | i | ? | i | 32µM!
COc1ccc(O)c(/C=N/n2c(-c3ccco3)csc2=Nc2cccnc2)c1 | i | i | i | i | i
Cc1cc(=O)[nH]c(SCC(=O)Nc2cc(S(=O)(=O)N(C)C)ccc2Cl)n1 | i | i | i | i | nt
O=[N+]([O-])c1ccc(Nc2nc(NC3CCCCC3)nc(N3CCCC3)n2)cc1 | i | 13µM | nt | i | nt
COc1ccc(CCN2C(=O)c3cccc4c(C(=O)N5CCCCC5)ccc(c34)C2=O)cc1OC | i | 10µM | ? | i | 13µM
O=C(Cc1c(Cl)cccc1Cl)NCCc1ccc(Cl)cc1 | i | i | i | i | i
CCOCCCNC(=O)c1ccc(N2CCOCC2)c(NS(=O)(=O)c2ccc(OC)cc2)c1 | i | 2.51µM | nt | i | nt
CCOC(=O)CNC(c1ccccc1)c1cc(Br)ccc1NC(=O)CCN1CCOCC1 (stereo not drawn) | i | ? | ? | i | 31.6µM
Cc1ccc(/C=c2\sc3nc(-c4ccco4)nn3c2=O)o1 | ? | 3.5µM | i | i | 18µM
CC(=O)Nc1ccc(OCC(O)Cn2c3ccccc3c3ccccc32)cc1 (stereo not drawn) | i | i | ? | i | i
SMILES | IMPase Li cell | ALDH1A1 inh | Lamin A splicing | Luc counter | HPGD inh
COc1cccc(C(=O)/C=C/c2ccc(N3CCCCC3)c([N+](=O)[O-])c2)c1 | i | 14µM | ? | i | i
O=C(N=Nc1c(O)[nH]c2ccccc12)c1ccc2c(c1)OCO2 | i | i | i | 10µM | nt
COc1ccccc1N1CCN(CC(=O)Nc2ccc3c(c2)OCCO3)CC1 | i | 22µM | nt | i | nt
COc1cc(/C=C2\SC(=N)N(c3ccc(F)cc3)C2=O)ccc1O | i | i | ? | i | nt
CCOc1cccc(=O)c2c(C)n(CC(=O)c3ccccc3)c(C)c12 | i | 8.9µM | nt | i | nt
C=CCn1c(N)cc(=O)nc1SCC(=O)N(c1ccccc1)c1ccccc1 | i | 22.4µM | nt | i | nt
COc1cccc(-c2nc(-c3ccc4c(c3)NC(=O)CO4)cs2)c1 | i | 20µM | nt | i | nt
CCOC(=O)N1CCC(NC(=O)C2CCN(C(=O)N3CC(C)Oc4ccc(C)cc43)CC2)CC1 (stereo not drawn) | i | 7.94µM | i | i | i
CCN(CC)C(=O)c1sc(NC(=O)c2cccnc2)c(C(=O)OC)c1C | i | ? | i | i | 20µM
COc1ccc(CNC(=O)c2cc3c(=O)n(Cc4ccco4)ccc3nc2C)c(OC)c1 | nt | nt | i | nt | nt
CC1(C)CC(=O)C(N=Nc2cc(S(=O)(=O)N3CCOCC3)ccc2Cl)=C(O)C1 | nt | 0.1µM | nt | nt | nt
CCCCCCCCc1nnc(NC(=O)c2ccco2)s1 | i | i | i | i | i
CCC1=NNc2cccc3c(OC)ccc1c23 | i | ? | i | i | 14µM
CC(C)NC(=S)N/N=C1\CCCc2ccccc21 | i | ? | i | i | nt
COc1ccc(Br)cc1/C=c1\sc2nc(-c3ccco3)nn2c1=O | i | 28µM | i | i | 14µM
O=C(Cn1c(-c2cccs2)cc2ccccc21)NCc1ccccc1Br | nt | nt | i | nt | nt
COc1ccc(Cn2nnnc2CN(Cc2cc3ccc(C)cc3[nH]c2=O)C2CCCC2)cc1 | i | 22µM | ? | i | i
CCOc1ccc(-c2nn(-c3ccccc3)cc2/C=C2\SC(=S)N(C3CCS(=O)(=O)C3)C2=O)cc1 (stereo not drawn) | i | i | i | i | i
O=C(O)CCC(=O)Nc1ccc(C(=O)OCC(=O)c2ccc(Cl)cc2)cc1 | i | i | nt | i | nt
OC(CNCCC1C=Nc2ccccc21)Cn1c2ccc(Cl)cc2c2cc(Cl)ccc21 (stereo not drawn) | i | ? | ? | i | i
COC(=O)C(C)NC(=O)CNS(=O)(=O)c1ccc(F)cc1 (stereo not drawn) | i | i | i[9.22 µM] | i | nt
NC(=O)C[C@@H]1N[C@]2(C(=O)Nc3ccccc32)[C@@H]2C(=O)N(c3cc(C(F)(F)F)ccc3Cl)C(=O)[C@H]12 | i | i | i | i | i
Brc1cc2c(cc1COc1ccc(-c3nn[nH]n3)cc1)OCO2 | i | ? | i | i | 25µM
CC12CCC(c3n[nH]c(=S)nc31)C2(C)C (stereo not drawn) | i | 20µM | i | i | ?
Cc1cccc(C)c1NC(=O)C1C2C=CC(C2)C1C(=O)NCc1ccccn1 (stereo not drawn) | i | i | i | i | i
SMILES | IMPase Li cell | ALDH1A1 inh | Lamin A splicing | Luc counter | HPGD inh
C=CCn1c(C)cc(C(=O)CSc2nc3ccccc3[nH]2)c1C | i | i | i | i | ?
O=C(CCN1C(=O)C2C3C=CC(C3)C2C1=O)N1CCN(c2ccccc2Cl)CC1 (stereo not drawn) | i | 2µM | i | i | i
CC(=O)Nc1ccc(NC(=O)Cn2cnc3c(cnn3C(C)(C)C)c2=O)cc1 | i | 16µM | i | i | i
CCN(CC)CCn1c(-c2ccccc2)nc2c(NCCO)nc(C)nc21 | i | ? | nt | i | ?
COc1cccc(CNC(=O)c2cc(S(=O)(=O)N3CCCCCC3)cn2C)c1 | nt | nt | i | nt | nt
CCc1nnc(SCc2ccc(CSc3nnc(CC)n3N)cc2)n1N | i | i | i | i | i
CN1C(=O)C2(Oc3ccccc3C3CC(c4ccccc4)=NN32)c2ccccc21 (stereo not drawn) | i | 25.1µM | ? | i | i
CSc1ccc(Cl)c(C(=O)NCc2ccco2)c1 | i | ? | i | i | 16µM
O=C(c1csnn1)N1CCC2(CCCN(c3ccccn3)C2)CC1 | i | ? | nt | i | i
CCOc1cc(/C=C2\SC(=O)N(CC(=O)Nc3ccccc3F)C2=O)cc([N+](=O)[O-])c1O | i | ? | i | i | nt
Cc1sc2ncn(CC(=O)Nc3ccccc3F)c(=O)c2c1-c1ccccc1 | i | ? | i | i | nt
COc1ccccc1CNc1ncncc1-c1ccc(N(C)C)cc1 | i | ? | ? | i | ?
C=CCC1(N(C(C)=O)c2ccccc2C)CCCCC1 | i | i | ? | i | nt
